# Reference: PubChem BioAssay (Tox21)
# Values joined by “and” are separate entries in the source; they are usually repeats but may differ in a detail not shown here. Identical values can stand only once. Results filed as inconclusive are left out. Values without a mark were called inactive. Active and inactive are the calls of the source. The call rests on the fitted dose curve.
# Experiment: qHTS assay to identify small molecule antagonists of the sonic hedgehog signaling (Shh) pathway (AID 1259369); further: nearly all actives have a fitted effect of over 45% in size
# Settings: NIH/3T3 Gli1-Luc reporter, Shh antagonist, luminescence 24 h; series mostly up to 92.4 µM; activity change, negative = inhibition: at the top concentration
# Source text: U.S. Tox21 Program National Center for Advancing Translational Sciences [NCATS] NIH Chemical Genomics Center [NCGC] U.S. Environmental Protection Agency [EPA] National Institutes of Environmental Health Sciences [NIEHS] National Toxicology Program [NTP] U.S. Food and Drug Administration [FDA] Tox21 Assay Overview: The sonic hedgehog (Shh) pathway is essential for normal embryonic development. Dysregulation of the Shh pathway can cause severe developmental defects in organs. Therefore chemicals that interfere with the pathway are potential developmental toxicants. A cell line designated 3T3Gli1-Luc (DMB/OARSA/CFSAN/FDA, Laurel, MD), a NIH/3T3 derived clone containing stably integrated Gli1-Luc reporter is used to detect chemical interference of the Shh pathway, by changes in the expression of the firefly Luc gene under the control of the Gli1 transcriptional response element. This cell line was used to screen Tox21 libraries for identifying and prioritizing the potential developmental toxicants that interfere Shh pathway. Conditioned medium-stimulated mode was used to screen for chemicals inhibiting Shh signaling.
# Tox21 Assay Protocol Summary: 3T3 Gli1-Luc cells were dispensed at 2,000 per well in 5uL of culture medium into white solid bottom 1536-well plates (Greiner Bio-One, Monroe, NC) using a Multidrop Combi (Thermo Scientific, Waltham, MA) dispenser. The assay plates were incubated at 37 C and 5% CO2 for 4hr, and then 23nL of compounds dissolved in DMSO and positive control were transferred using a Pintool station (Wako, San Diego, CA). The compound transfer was followed by the addition of 1ul conditioned medium or assay buffer using two separate tips of Flying Reagent Dispenser (FRD, Aurora Discovery, San Diego, CA). The assay plates were incubated at 37C and 5% CO2 for 24hr. For luciferase read, 4uL of Amplite Luciferase reporter gene assay reagent (AAT Bioquest, Inc. Sunnyvale, CA) was added to each well of the assay plates using FRD and incubated at room temperature for 30min. The luminescence signal was measured using a ViewLux plate reader (Perkin Elmer, Shelton, CT).
# On the % scale 0 is the no-effect control and ±100 the full control effect; potency means the concentration at half of the fitted maximal effect.
Compound,"activity change, negative = inhibition",Potency
CC(=O)[O-].CC(=O)[O-].[Co+2],46.7%,
O=C(N[C@@H]1N=C(c2ccccc2F)c2cccc3c2N(CC3)C1=O)c1cc2ccccc2[nH]1,12.7% [at 42.5 µM],
OCC(Br)CBr (stereo not given),80.2%,
O=C(NC(=O)c1ccccc1Cl)Nc1ccc(OC(F)(F)F)cc1,8.99%,
Cc1ccn2nc(S(=O)(=O)Nc3c(F)cccc3F)nc2n1,14%,
Clc1c(Cl)c(Cl)c(Cl)c(Cl)c1Cl,3.84% [at 8.39 µM],
CCC[CH2][Sn]([CH2]CCC)([O]C(C)=O)[O]C(C)=O,,2.19 µM (active)
CN=C=O,17.1%,
CCN(CC)C(=O)N[C@@H]1C=C2c3cccc4[nH]cc(c34)C[C@@H]2N(C)C1,-18.9% [at 42.5 µM],
CCC(C)Br (stereo not given),-5.29%,
CCCCCCCCCCCCCCn1cc[n+](C)c1,,122 nM (active) and 42.8 nM (active)
c1ccc2nc(N3CCNCC3)ccc2c1,5.19% [at 42.5 µM],
CC(Cc1ccc(O)cc1)NCC(O)c1cc(O)cc(O)c1 (stereo not given),18.8% [at 42.5 µM],
CCCCn1cc[n+](C)c1 (tested in a mixture with another compound),-0.697%,
CCn1cc[n+](C)c1 (tested in a mixture with another compound),19.9%,
CCCCn1cc[n+](C)c1.[Cl][Fe-]([Cl])([Cl])[Cl],2.83%,
[O-][Cl+3]([O-])([O-])O,0%,
O=C(O)CCCCCCNC1c2ccccc2CCc2ccccc21,1.53% [at 42.5 µM],
CC(Cl)CCl (stereo not given),0.0024%,
CN1CCc2cc(Cl)c(O)cc2[C@H]2c3ccccc3CC[C@@H]21,-5.57% [at 42.5 µM],

Compound,"activity change, negative = inhibition",Potency
O=[N+]([O-])c1ccc(Cl)c(Cl)c1Cl,5.4%,
O=NN(CCO)CCO,22.8%,
Clc1ccc(C(Cl)(Cl)Cl)cc1Cl,-8.21%,
c1csc(-c2ccc(-c3cccs3)s2)c1,0%,
CCC1COC(Cn2cncn2)(c2ccc(Cl)cc2Cl)O1 (stereo not given),,54.5 µM (active)
CCN(CC)CCN1C(=O)CN=C(c2ccccc2F)c2cc(Cl)ccc21,-12.7% [at 42.5 µM],
Cc1nn(-c2cc(NS(C)(=O)=O)c(Cl)cc2Cl)c(=O)n1C(F)F,-2.58%,
CN1[C@@H]2CC[C@H]1CC(O)C2 (stereo not given in full),-9.24%,
Cc1ccc(C)c2ccccc12,0%,
CC(C)C(Br)C(=O)NC(N)=O (stereo not given),5.87% [at 42.5 µM],
ClC1(Cl)C2(Cl)C3(Cl)C4(Cl)C(Cl)(Cl)C5(Cl)C3(Cl)C1(Cl)C5(Cl)C24Cl (stereo not given),22.6%,
CC1CN1 (stereo not given),-6.42%,
CSC1=N[C@@](C)(c2ccccc2)C(=O)N1Nc1ccccc1,,2.43 µM (active)
CCC(C)Nc1c([N+](=O)[O-])cc(C(C)(C)C)cc1[N+](=O)[O-] (stereo not given),-5.37%,
C#CCO,15.7%,
[F][Sn]([c]1ccccc1)([c]1ccccc1)[c]1ccccc1,,0.0486 µM (active)
CCOP(=O)(OCC)Oc1cc(C)nc(C(C)C)n1,10.7%,
COP(=S)(OC)Oc1nc(Cl)c(Cl)cc1Cl,-22.5%,
CCNc1nc(NC(C)C(C)C)nc(SC)n1 (stereo not given),,4.86 µM (active)
CCCN,14.4%,
